Structures are written as SMILES. Records with an inconclusive call do not appear. A call without a number means that no potency is given here. Values without a mark were called inactive. Activity calls are given as the source filed them. Calls come from the whole dose curve; as a rule, active = well fitted curve in the direction sought with a large enough effect in the repeat runs; inconclusive = weak or mixed curves; inactive = no such curve, though single readings can be large; an effect the other way counts as inactive or inconclusive.

A short description of one experiment: qHTS assay to identify small molecule antagonists of the estrogen related receptor (ERR) signaling pathway - cell viability counter screen (AID 1224818).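 Note: viability measured after 17.5 h of compound exposure.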 Conditions: ERR reporter cell line viability counter screen; series mostly up to 46.1 µM. In outline:
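Cells carrying the ERR pathway reporter were seeded and incubated for 6 hours before compound addition. After a 17.5-hour exposure at 37 C, live-cell protease activity was measured by CellTiter-Fluor fluorescence following 30 minutes of incubation.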
A general note: Quantitative high-throughput screening tests each substance at several concentrations.
With `CCCCCCCC/C=C\CCCCCCCC(=O)NCc1ccc(O)c(OC)c1`, the Potency entry is “inactive”. With `CCCCNc1c(C(=O)OCC)c(C)nc2c1cnn2CC`, the Potency result is “inactive”.

As for `Cc1cn[nH]c1`, the Potency result was “inactive”.

Another experiment can be described thus: qHTS assay to identify small molecule antagonists of the estrogen related receptor signaling pathway with the pleiotropic PPARgamma coactivator (PGC) cell viability counter screen (AID 1224822;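 note: viability read after 17.5 h compound exposure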). Conditions: ERR/PGC reporter cell line viability counter screen; series mostly up to 46.1 µM. In outline:
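Seed PGC/ERR cells (2,000/well); incubate 6 h at 37 C/5% CO2; pin-transfer compounds in DMSO; incubate 17.5 h at 37 C; add CellTiter-Fluor; after 30 min read fluorescence.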
With `CCCCCCCC/C=C\CCCCCCCC(=O)NCc1ccc(O)c(OC)c1`, the Potency result is “inactive”. For `CCCCNc1c(C(=O)OCC)c(C)nc2c1cnn2CC`, the Potency entry is “inactive”. On the same count and under the same terms, next, `Cc1cn[nH]c1`: “inactive”.

A further experiment can be described thus: qHTS assay to identify small molecule antagonists of the estrogen related receptor (ERR) signaling pathway from Tox21 library - cell viability counter screen (AID 1224834). Note: nearly all actives have a fitted effect of over 30% in size. Note: potency is the fitted concentration of half-maximal effect. Conditions: ERR reporter cells viability, CellTiter-Fluor, 17.5 h; series mostly up to 92.4 µM. In outline:
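Cytotoxicity of test substances is gauged in the same ERR cells used for the antagonist screen, after 17.5 h of compound treatment at 37 C, by CellTiter-Fluor fluorescence measured after 30 min.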
In the case of `CCN1CCN(c2cc(-c3ccc(F)cc3)c3c(n2)CCCCCC3)CC1`, the viability change, negative = cytotoxic was 0.165% [at 19 µM]. For `CC(=O)Oc1ccc(C2(c3ccc(OC(C)=O)cc3)C(=O)Nc3ccccc32)cc1`, the Potency result is “inactive”. Same read-out and setting: the same measure for `CC(C)(C)C1=CC(=O)C=C(C(C)(C)C)C1=O`: “inactive”. On to `CCCCCCCC/C=C\CCCCCCCC(=O)NCc1ccc(O)c(OC)c1`, for which the Potency result is “inactive”. As for `C/C=C/C=N/NC(=O)c1ccncc1`, the Potency result was “inactive”.

In the case of `CN(C)c1ccc(N=Nc2ccccc2C(=O)O)cc1`, the Potency was 48.6 µM (active). Same read-out and setting: next, `CCCCCCCC/C=C/CCCOC(C)=O`: “inactive”; `O=S(=O)(O)CCCN1CCOCC1`: “inactive”; `O=C(O)Cc1ccc(OCCNC[C@H](O)c2ccccc2)cc1`: “inactive”. `CC1(C)C(=O)N(Br)C(=O)N1Br`: the Potency result was “inactive”. Turning to `c1cc(OCC2CO2)cc(OCC2CO2)c1` (stereo not drawn), the Potency is 60.6 µM (active).

Turning to `CCCCNc1c(C(=O)OCC)c(C)nc2c1cnn2CC`, the Potency entry was “inactive”.

Turning to `Cc1cn[nH]c1`, the Potency entry is “inactive”. Still for that read-out and setting: next, `CCNc1nc(NC(C)CC)nc(OC)n1` (stereo not drawn): “inactive”; `O=C(O)CCCCCCC(=O)O`: “inactive”. `O=C(c1ccccc1)c1cc(Cl)ccc1O`: the Potency result was “inactive”. As for `COC(=O)CC(C)CCC=C(C)C` (stereo not drawn), the Potency entry was “inactive”. Same read-out and setting: the same measure for `c1cc2c3c(c1)ccc1cccc(c13)C2`: “inactive”; for `CCCCCCCCCCCC(=O)N(CC)CC`: “inactive”. On the same count and under the same terms, the same measure for `CNC(=S)NN`: 15.4 µM (active).

With `N[C@@H](CSSC[C@H](N)C(=O)O)C(=O)O`, the viability change, negative = cytotoxic was 4.71% [at 0.349 µM]. Take `ClC/C=C\CCl`: the Potency result was “inactive”.

The values are drawn from PubChem BioAssay (Tox21).
